Measurements reported in PubChem BioAssay (NCATS).
Records with an inconclusive call do not appear. Calls of active or inactive are those of the source. Unless noted, calls come from the whole dose curve; as a rule, active = well fitted curve in the direction sought with a large enough effect; inconclusive = small, poorly fitted or top-dose-only effect, or another doubt; inactive = no such curve, though single readings can be large; an effect the other way counts as inactive or inconclusive.

What was measured:
[1] = AP1 Signaling Pathway (AID 357; active = well fitted curve in either direction with a large enough effect, not every such curve was filed as active;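 note: ME-180 reporter cells stimulated with EGF at its EC50 level; % is set by controls: 0 for no effect and ±100 for the full control effect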); details: ME-180 AP-1-bla reporter, EGF-induced, beta-lactamase ratio, 5 h; at 38 µM (top of the series)
Method in brief: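 Read-out was the 460nm/530nm emission ratio (excitation 405nm) after CCF4 loading for 2.5 hours at room temperature. Cells carried an AP-1-driven beta-lactamase reporter, were stimulated with EC50 EGF plus compound for 5 hours, and AC50 values came from titrations.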

[2] = NFAT Signaling Pathway (AID 444; active = well fitted curve in either direction with a large enough effect, not every such curve was filed as active;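 note: carbachol stimulus at about its EC50 of 1 µM final; % is set by controls: 0 for no effect and ±100 for the full control effect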); details: Jurkat NFAT-bla M1, carbachol, beta-lactamase ratio, 5 h; at 38 µM (top of the series)
Method in brief: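 Jurkat cells carrying an NFAT-driven β-lactamase reporter and co-transfected muscarinic M1 receptor were treated with compound plus carbachol (1 uM final, an EC50 level) for 5 h at 37 °C. CCF4 loading followed for 1 h at RT; 460/530 nm ratio gave %activity.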

[3] = Stat Signaling Pathway (AID 446; active = well fitted curve in either direction with a large enough effect, not every such curve was filed as active;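 note: ME-180 cervical cancer cells given 40 pM IL-6 alongside compound; SIE-controlled beta-lactamase reporter measured as 460/530 nm FRET emission ratio; % is set by controls: 0 for no effect and ±100 for the full control effect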); details: ME-180 SIE beta-lactamase reporter, IL-6 stimulated, 5 h; at 38 µM (top of the series)
Method in brief: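 ME-180 SIE-bla cells; overnight plating; cpd + IL-6 40 pM, 5 h, 37 C; LiveBLAzer 2.5 h RT; 460/530 nm emission ratio. Normalized to 300 pM IL-6 and 125 nM JAK inhibitor controls.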

[4] = biological target: Glucocorticoid receptor (Homo sapiens) (UniProt P04150); test: GR-GFP Redistribution (AID 450;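 active = compounds whose dose series gives a full or clear partial fitted curve of increased nuclear translocation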; note: potency is the fitted concentration of half-maximal effect); details: U2OS GR-GFP nuclear translocation, laser cytometry, 2 h
Glucocorticoid receptor (Homo sapiens), sequence (P04150 whole entry, looked up): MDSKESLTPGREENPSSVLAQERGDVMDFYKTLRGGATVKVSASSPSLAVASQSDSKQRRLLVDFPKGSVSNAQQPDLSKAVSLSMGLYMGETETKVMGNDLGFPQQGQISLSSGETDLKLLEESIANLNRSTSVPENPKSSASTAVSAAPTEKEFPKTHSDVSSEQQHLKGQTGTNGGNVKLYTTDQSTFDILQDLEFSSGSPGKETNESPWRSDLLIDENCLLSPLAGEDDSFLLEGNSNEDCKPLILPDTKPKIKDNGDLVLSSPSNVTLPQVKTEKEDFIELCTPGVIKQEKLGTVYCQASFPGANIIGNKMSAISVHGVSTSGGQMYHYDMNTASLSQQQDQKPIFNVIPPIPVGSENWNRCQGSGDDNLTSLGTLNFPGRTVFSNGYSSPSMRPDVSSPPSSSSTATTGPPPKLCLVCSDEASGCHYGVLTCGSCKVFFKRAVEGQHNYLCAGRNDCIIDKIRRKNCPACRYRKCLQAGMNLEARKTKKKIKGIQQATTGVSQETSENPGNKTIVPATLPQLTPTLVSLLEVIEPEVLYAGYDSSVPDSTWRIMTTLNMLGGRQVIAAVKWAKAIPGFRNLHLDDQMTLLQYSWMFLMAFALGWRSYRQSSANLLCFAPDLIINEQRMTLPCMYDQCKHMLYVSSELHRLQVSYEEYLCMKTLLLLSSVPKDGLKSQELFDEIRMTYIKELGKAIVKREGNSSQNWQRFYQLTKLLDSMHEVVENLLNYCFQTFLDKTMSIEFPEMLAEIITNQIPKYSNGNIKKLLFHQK

[5] = biological target: Mitogen-activated protein kinase 10 (Mus musculus) (UniProt Q61831); test: JNK3 AlphaScreen Assay (AID 530; active = well fitted curve in either direction with a large enough effect, not every such curve was filed as active;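 note: kinase came from lysate of stimulated human HepG2 cells; signal reports phosphorylation of biotinylated GST-cJun 1-79 at Ser73 with 10 µM ATP; % is set by controls: 0 for no effect and ±100 for the full control effect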)
Method in brief: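 JNK3 came from HepG2 lysates pre-activated with IL-1beta and TNF-alpha and phosphorylated biotinylated GST-cJun (1-79) at 10 uM ATP, pH 7.6, room temperature. Compounds were titrated. AlphaScreen signal used anti-phospho-cJun (Ser73) antibody.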

[6] = biological target: 3',5'-cyclic-AMP phosphodiesterase 4B (Homo sapiens) (UniProt Q07343); test: qHTS Assay for Inhibitors of PDE-IV (AID 607; active = well fitted activation curve with a large enough effect in the main read-out, with a control signal flat, not every such curve was filed as active; note: % of control where 0% means no effect)
3',5'-cyclic-AMP phosphodiesterase 4B (Homo sapiens), sequence (Q07343 whole entry, looked up): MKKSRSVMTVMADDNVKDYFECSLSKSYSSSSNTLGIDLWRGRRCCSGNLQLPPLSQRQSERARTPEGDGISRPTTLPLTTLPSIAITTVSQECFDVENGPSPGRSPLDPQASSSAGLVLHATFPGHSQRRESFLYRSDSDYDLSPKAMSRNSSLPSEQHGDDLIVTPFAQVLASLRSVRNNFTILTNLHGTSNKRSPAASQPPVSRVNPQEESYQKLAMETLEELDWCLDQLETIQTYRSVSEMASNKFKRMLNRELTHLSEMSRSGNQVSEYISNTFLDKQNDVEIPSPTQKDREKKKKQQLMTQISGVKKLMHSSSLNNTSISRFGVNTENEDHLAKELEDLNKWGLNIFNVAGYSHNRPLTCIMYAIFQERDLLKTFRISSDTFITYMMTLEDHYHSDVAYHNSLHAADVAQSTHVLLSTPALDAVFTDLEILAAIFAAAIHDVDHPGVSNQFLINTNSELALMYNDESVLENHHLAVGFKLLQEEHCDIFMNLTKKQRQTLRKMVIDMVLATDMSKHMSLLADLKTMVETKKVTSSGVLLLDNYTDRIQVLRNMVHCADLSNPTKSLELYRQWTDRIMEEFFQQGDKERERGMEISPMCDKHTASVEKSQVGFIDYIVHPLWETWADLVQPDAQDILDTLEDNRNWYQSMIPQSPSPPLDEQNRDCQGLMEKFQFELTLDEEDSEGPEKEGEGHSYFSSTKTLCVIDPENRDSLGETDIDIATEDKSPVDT
Method in brief: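 ACTOne HEK293 cells carry a modified cAMP-gated CNG channel and express endogenous PDE4; plated 1000 cells/well, compounds up to 22.9 uM final. Membrane-potential dye fluorescence (ex 535/em 590) was read; parental cells received 10 uM forskolin + 100 uM RO 20-1724.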

[7] = biological target: Guanine nucleotide-binding protein G(i) subunit alpha-1 (Homo sapiens) (UniProt P63096); test: qHTS Assay for Inhibitors of RGS12 GoLoco Motif Activity (Green Fluorophore) (AID 879);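 note: 0% = labeled peptide with Gαi1 and full inhibition = labeled peptide alone without protein; negative values mean loss of peptide binding seen as reduced polarization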
Guanine nucleotide-binding protein G(i) subunit alpha-1 (Homo sapiens), sequence (P63096 whole entry, looked up): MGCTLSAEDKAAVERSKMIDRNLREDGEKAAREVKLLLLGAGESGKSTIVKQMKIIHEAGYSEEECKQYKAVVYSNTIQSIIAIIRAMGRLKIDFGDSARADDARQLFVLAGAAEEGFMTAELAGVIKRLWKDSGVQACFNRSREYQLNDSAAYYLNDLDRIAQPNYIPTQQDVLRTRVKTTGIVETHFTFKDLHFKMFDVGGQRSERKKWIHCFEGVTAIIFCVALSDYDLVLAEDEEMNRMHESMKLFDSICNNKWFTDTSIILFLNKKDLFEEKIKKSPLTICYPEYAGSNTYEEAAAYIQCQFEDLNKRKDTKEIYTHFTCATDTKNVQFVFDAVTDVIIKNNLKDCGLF
Method in brief: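 Fluorescence polarization assay: 50 nM Gαi1 with 10 nM FITC-labeled RGS12 GoLoco peptide in 10 mM Tris pH 7.5, 150 mM NaCl, 0.1 mM GDP, 0.05% NP40, 10 min at room temperature with compound.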

[8] = biological target: Cytochrome P450 3A4 (Homo sapiens) (UniProt P08684); test: qHTS Assay for Activators of Cytochrome P450 3A4 (AID 885); note: nearly all actives have a fitted effect of over 65% in size
Cytochrome P450 3A4 (Homo sapiens), sequence (P08684 whole entry, looked up): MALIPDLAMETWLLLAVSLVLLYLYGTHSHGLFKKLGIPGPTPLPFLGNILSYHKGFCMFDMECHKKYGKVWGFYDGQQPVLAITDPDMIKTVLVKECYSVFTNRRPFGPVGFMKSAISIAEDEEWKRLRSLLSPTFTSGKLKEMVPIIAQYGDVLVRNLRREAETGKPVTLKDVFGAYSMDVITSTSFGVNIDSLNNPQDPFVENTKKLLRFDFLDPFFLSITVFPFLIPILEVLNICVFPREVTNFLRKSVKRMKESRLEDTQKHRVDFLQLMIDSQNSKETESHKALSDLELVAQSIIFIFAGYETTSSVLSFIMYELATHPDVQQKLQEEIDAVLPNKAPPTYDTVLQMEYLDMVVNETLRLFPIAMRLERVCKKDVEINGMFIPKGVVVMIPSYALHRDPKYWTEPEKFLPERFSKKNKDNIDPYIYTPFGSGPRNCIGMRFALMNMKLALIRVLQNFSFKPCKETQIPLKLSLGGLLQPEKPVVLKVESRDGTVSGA
Method in brief: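 20nM CYP3A4 + 25uM Luciferin-PPXE (=KM), 200mM KPO4; cpd 10 min RT; NADPH regen, 60 min RT; stop w/ detection buffer, 20 min; luminescence. Normalized to 57 uM ketoconazole.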

[9] = biological target: Muscarinic acetylcholine receptor M1 (Rattus norvegicus) (UniProt P08482); test: qHTS Assay for Antagonists of Acetylcholine Muscarinic M1 Receptor: Kinetic Measurement of Intracellular Calcium Response (AID 943);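 note: Fluo-4 calcium signal as peak divided by basal fluorescence over 4 min; nearly all actives have a fitted effect of over 75% in size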
Muscarinic acetylcholine receptor M1 (Rattus norvegicus), sequence (P08482 whole entry, looked up): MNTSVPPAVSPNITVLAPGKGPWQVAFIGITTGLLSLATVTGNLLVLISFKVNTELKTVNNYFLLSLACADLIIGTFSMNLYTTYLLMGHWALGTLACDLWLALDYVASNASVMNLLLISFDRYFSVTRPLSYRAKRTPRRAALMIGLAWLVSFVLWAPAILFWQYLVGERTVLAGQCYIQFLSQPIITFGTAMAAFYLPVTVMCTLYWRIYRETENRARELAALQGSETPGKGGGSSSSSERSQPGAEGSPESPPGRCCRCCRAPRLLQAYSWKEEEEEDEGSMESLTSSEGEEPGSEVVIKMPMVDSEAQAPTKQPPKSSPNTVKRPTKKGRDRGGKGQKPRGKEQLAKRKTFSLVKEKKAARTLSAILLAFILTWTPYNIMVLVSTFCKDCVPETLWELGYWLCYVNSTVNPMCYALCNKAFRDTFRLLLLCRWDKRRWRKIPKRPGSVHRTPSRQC
Method in brief: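 Intracellular calcium flux, recorded with Fluo-4 in a kinetic plate reader, served as signal; the response to carbachol at EC80 (100 nM final) was taken as maximal over minimal fluorescence after a 10 min compound pre-incubation in rat M1-CHO cells.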

[10] = biological target: Muscarinic acetylcholine receptor M1 (Rattus norvegicus) (UniProt P08482); test: qHTS Assay for Antagonists of Acetylcholine Muscarinic M1 Receptor: Measurement of IP-One Response (AID 944); note: nearly all actives have a fitted effect of over 75% in size
Method in brief: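 Steps: plate transfected CHO-M1 cells overnight; add test compound, 10 min; add carbachol (200 nM, EC80) in stimulation buffer with LiCl; incubate 30 min; add labelled IP1 tracer and anti-IP1 antibody in lysis buffer; read HTRF after 10 min.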

[11] = biological target: Pyruvate kinase (Leishmania mexicana) (UniProt Q27686); test: qHTS Validation Assay for Inhibitors of Leishmania Mexicana Pyruvate Kinase (AID 945);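 note: 0% = DMSO only neutral control wells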
Pyruvate kinase (Leishmania mexicana), sequence (Q27686 2-499 E452W): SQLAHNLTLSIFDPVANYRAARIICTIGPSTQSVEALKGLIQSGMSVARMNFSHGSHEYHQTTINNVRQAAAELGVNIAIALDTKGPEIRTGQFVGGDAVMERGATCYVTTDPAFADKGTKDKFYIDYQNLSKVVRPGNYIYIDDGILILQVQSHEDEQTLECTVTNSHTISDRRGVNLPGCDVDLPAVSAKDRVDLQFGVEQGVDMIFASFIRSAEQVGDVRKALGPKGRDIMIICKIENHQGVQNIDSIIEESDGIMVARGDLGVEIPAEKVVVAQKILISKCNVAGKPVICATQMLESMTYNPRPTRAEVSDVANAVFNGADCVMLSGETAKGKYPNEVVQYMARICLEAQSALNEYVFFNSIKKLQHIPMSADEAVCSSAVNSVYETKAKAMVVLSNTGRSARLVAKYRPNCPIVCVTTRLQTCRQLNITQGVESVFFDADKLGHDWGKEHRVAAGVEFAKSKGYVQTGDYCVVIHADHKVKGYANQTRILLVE
Method in brief: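 Pyruvate kinase activity of E451W LmPYK (0.2 nM) was followed as ATP output after 1 h at room temperature with 0.5 mM PEP and 0.1 mM ADP, detected by PKLight luminescence.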

[12] = biological target: Pyruvate kinase PKM (Homo sapiens) (UniProt P14618); test: qHTS Assay for Activators of Human Muscle Pyruvate Kinase (AID 954; active = well fitted curve in the direction sought with a large enough effect, not every such curve was filed as active;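 note: 0% = uninhibited enzyme and -100% = no enzyme or full thiadiazolimine inhibition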)
Pyruvate kinase PKM (Homo sapiens), sequence (P14618 whole entry, looked up): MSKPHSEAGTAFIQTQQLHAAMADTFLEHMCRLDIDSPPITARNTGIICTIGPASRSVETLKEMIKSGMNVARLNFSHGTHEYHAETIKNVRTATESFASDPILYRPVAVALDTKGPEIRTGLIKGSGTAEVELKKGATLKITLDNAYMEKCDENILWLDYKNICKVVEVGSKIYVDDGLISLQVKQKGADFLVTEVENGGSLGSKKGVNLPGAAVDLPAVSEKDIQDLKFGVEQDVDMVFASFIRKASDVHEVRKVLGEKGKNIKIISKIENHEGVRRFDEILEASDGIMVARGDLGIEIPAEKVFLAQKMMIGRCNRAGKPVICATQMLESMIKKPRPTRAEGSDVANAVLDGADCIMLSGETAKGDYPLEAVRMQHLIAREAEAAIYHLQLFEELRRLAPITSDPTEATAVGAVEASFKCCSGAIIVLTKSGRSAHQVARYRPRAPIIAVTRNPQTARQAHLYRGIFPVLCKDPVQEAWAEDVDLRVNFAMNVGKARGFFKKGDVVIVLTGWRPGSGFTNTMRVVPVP
Method in brief: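 Luminescence from a luciferase ATP-detection/stop reagent reported PKM2 activity. Reactions contained 0.1 nM purified human enzyme, 0.5 mM PEP, 0.1 mM ADP and 7 mM MgCl2 at pH 7.2, run 1 h at RT.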

[13] = biological target: alpha-glucosidase (Oryza sativa, rice) (UniProt Q653V4); test: Counterscreen for Glucocerebrosidase Inhibitors: qHTS Assay for Rice alpha-Glucosidase at pH 5.0 (AID 997);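 note: 0% = full activity with enzyme and -100% = basal without enzyme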
Method in brief: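 Rice alpha-glucosidase (4 nM final) with 400 uM 4-methylumbelliferyl-alpha-D-glucopyranoside in citrate buffer pH 5.0, 20 min at room temperature, stopped at pH 10; fluorescence 365/440 nm, compounds 0.7 nM–77 uM, AC50 from Hill fits.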

[14] = Validation of Assay for Modulators of Lamin A Splicing (AID 1459; active = well fitted curve in the direction sought with a large enough effect in the signal ratio; the % refers to the signal ratio;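 note: cells exposed to compound for two days before reading; 0% is about no effect; ratio rise marks activators and ratio drop marks inhibitors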)
Method in brief: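 S3 HeLa cells stably expressing a lamin A-EGFP splicing minigene and DsRed2 were seeded at 600 cells/well in Opti-MEM with 2% FBS, pin-dosed, and incubated 48 hrs at 37 °C, 5% CO2. Laser-scanning cytometry (488 nm) gave GFP/RFP total intensity ratio.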

[15] = qHTS Assay for Lipid Storage Modulators (AID 1519; calls by dose curve); details: Drosophila S3 cells, BODIPY lipid droplet/cell ratio, laser cytometry, cells loaded with oleic acid
Method in brief: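 Cells seeded at 5,000 per well were treated with compounds over a concentration series and loaded with oleic acid (400 uM, as added). Lipid droplet fluorescence (488 nm excitation, 500-530 nm channel) was read by laser-scanning cytometry and normalized to 20 uM Triacsin C.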

[16] = biological target: DNA repair nuclease/redox regulator APEX1 (Homo sapiens) (UniProt P27695); test: qHTS Validation Assay for Inhibitors of the Human Apurinic/apyrimidinic Endonuclease 1 (APE1) (AID 1705)
DNA repair nuclease/redox regulator APEX1 (Homo sapiens), sequence (P27695 whole entry, looked up): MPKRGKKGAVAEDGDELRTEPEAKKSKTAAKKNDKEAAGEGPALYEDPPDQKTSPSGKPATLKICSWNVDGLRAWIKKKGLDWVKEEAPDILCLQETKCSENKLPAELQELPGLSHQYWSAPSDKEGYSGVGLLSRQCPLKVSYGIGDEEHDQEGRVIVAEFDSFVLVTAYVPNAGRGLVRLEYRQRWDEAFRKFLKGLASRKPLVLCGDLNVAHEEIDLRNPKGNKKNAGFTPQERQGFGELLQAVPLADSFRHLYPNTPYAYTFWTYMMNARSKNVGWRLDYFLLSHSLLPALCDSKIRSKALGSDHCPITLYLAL
Method in brief: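 Human APE1 was preincubated with compound for 15 min at room temperature, then 50 nM (final) THF-abasic double-stranded DNA substrate bearing 5'-TAMRA and 3'-BHQ-2 was added. Incision-driven fluorescence rise (ex 525/em 598 nm) was read kinetically.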

Cn1cnc2c(NC3CCCC3)ncnc21
-17.7%: max response ([15]; measured here: cell count channel max response)
-21%: max response ([15]; measured here: lipid channel max response)
inactive: activity change, negative = inhibition [1] -18% | activity change, negative = inhibition [2] -0.777% | activity, negative = inhibition [3] 11.1% | Potency [4] > 46 µM | Potency [5] | Potency [6] | outcome [7] | Potency [8] | Potency [9] | Potency [10] | Potency [11] | outcome [12] | outcome [13] | outcome [14] | activity change, negative = inhibition ([15]; at 57.5 µM (top of the series)) -0.311% | Potency [16]
